# The list is not random: actives were taken first. Their share in the collection is about 21%.
# Shiga inhibitor – Shiga toxin inhibition; Vero cells, Shiga toxin protein synthesis inhibition reporter; inhibition, % at 38.7 µM; 290,000 compounds, 9.2% hits; AID 2315; in the data active = inhibition mostly above about 28%, no sharp cut-off; inactive = mostly below about 43%; note: 0% is about no effect
# NS1 inh – influenza NS1 inhibition; Potency, µM (highest dose often 46.1 µM), for inactives: at the highest dose activity, positive = more growth; 270,000 compounds, 0.4% hits; note: potency is the fitted concentration of half-maximal effect; actives are rising curves; nearly all actives have a fitted effect of over 50% in size
#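 A cell-based growth assay was used: compounds that relieve NS1-induced slow growth of budding yeast raise OD600. Assay medium was yeast nitrogen base with ammonium sulphate and -URA supplement, pH 6.0, with 2% galactose.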
# Pf growth 48h – inhibits P. falciparum growth in the first generation, 48 h; 310,000 compounds, 5.9% hits; P. falciparum luciferase growth in erythrocytes, 48 h; Potency, µM (doses to about 28.7 µM), for inactives: at the highest dose activity change, negative = inhibition, hits mostly inhibitors; active = well fitted inhibition curve with a large enough effect; inconclusive = small, poorly fitted or top-dose-only effect, or another doubt; inactive = no such curve, though single readings can be large or run the other way; note: potency is the fitted concentration of half-maximal effect; % is set by controls: 0 for no effect and ±100 for the full control effect
#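 Luciferase-expressing P. falciparum in infected erythrocytes (2% hematocrit, 0.1% parasitemia final) in RPMI 1640/0.5% Albumax were exposed to compound for 48 hours at 37 C, 5% CO2; growth read as luminescence.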
# Pf growth 96h – P. falciparum growth inhibition at 96 hours | P. falciparum luciferase reporter growth, 96 h | Potency, µM (doses to about 28.7 µM), without a hit: top-dose activity change, negative = inhibition, actives largely listed as inhibitors | 320,000 compounds, 6.9% hits; active = well fitted inhibition curve with a large enough effect; inconclusive = small, poorly fitted or top-dose-only effect, or another doubt; inactive = no such curve, though single readings can be large or run the other way; note: potency is the fitted concentration of half-maximal effect; % is set by controls: 0 for no effect and ±100 for the full control effect
#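 P. falciparum expressing integrated firefly luciferase grown in erythrocytes (2% hematocrit, 0.05% parasitemia final) with compounds for 96 hours at 37 C, 5% CO2. Growth inhibition read as loss of luminescence after adding luciferase detection reagent.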
# CHX counter – affects cycloheximide protein synthesis inhibition readout, counter-screen; cell reporter, cycloheximide protein synthesis inhibition counterscreen; max response, %; 300,000 compounds, 12% hits; AID 2314; in the data active = max response mostly above about 13%, no sharp cut-off; inactive = mostly below about 14%; note: read at 38.3 µM for the half of the compounds with a filed dose; 0% is about no effect
# SARS PLP yeast – SARS-CoV PLP inhibition in yeast; S. cerevisiae expressing SARS-CoV PLpro, growth rescue; Potency, µM (doses to about 32.9 µM), for inactives: at the top dose activity, positive = growth rescue, actives largely listed as activators; 330,000 compounds, 0.19% hits; AID 485353; note: potency is the fitted concentration of half-maximal effect; 0% is about no effect; nearly all actives have a fitted effect of over 55% in size
# * marks the source's active call; other numbers are inactive results; u = inconclusive; x = not tested or not shown; [ ] = another dose, or the depositor's remark. Unless noted, calls come from the whole dose curve.
SMILES,Shiga inhibitor,NS1 inh,Pf growth 48h,Pf growth 96h,CHX counter,SARS PLP yeast
CC(C)CC(C(=O)Nc1ccccc1)N1C(=O)C2C3C=CC(C3)C2C1=O (configuration not stated),-2,0%,-1%,-5%,-1,-1%
CN(CC(=O)NCC(c1ccco1)N1CCCCC1)S(=O)(=O)c1ccc(Cl)cc1 (configuration not stated),x,x,8.3µM*,u,x,6%
O=C(O)c1ccc(-c2nnc(-c3ccccc3)o2)cc1,42*,4%,x,-19%,27*,-2%
CCc1cccc(NC(=O)C2CCCN2S(=O)(=O)c2ccc3c(c2)n(C)c(=O)c(=O)n3C)c1 (configuration not stated),12,-9%,-10%,-8%,0,-1%
CCOC(=O)CN1C(=O)S/C(=C/c2ccc(O)c([N+](=O)[O-])c2)C1=O,12,-36%,-7%,u,-2,-45%
CCOc1ccc(NC(=O)C(=O)NCCN2CCN(S(=O)(=O)c3ccccc3)CC2)cc1,5,4%,0%,-9%,-3,0%
COC(=O)C1=C[C@@H](C(=O)OC)C2C3=C(C(=O)[C@@]2(C)NC(=O)c2ccccc2)[C@H](C)n2c(=O)n(-c4ccccc4)c(=O)n2[C@@H]3C1 (some centres not stated),-2,x,x,x,-3,x
CCCCCc1n[nH]c2c1CCCC2,41,-2%,-14%,4%,14,2%
Cc1cccc(N(CC(=O)NCc2ccco2)C(=O)CCC(=O)Nc2nccs2)c1C,12,-6%,-25%,u,-2,-2%
COc1ccc(/C=C/C(=O)c2ccc(OC)cc2OC)cc1,48*,-8%,3µM*,1.7µM*,37*,-5%
O=C(O)CCCN1C(=O)/C(=C\c2ccco2)SC1=S,-12,-5%,-9%,2.9µM*,-5,0%
CC1CC(NC(=O)c2cc3c(=O)n4ccccc4nc3n2C)CC(C)(C)C1 (configuration not stated),-2,-11%,12µM*,0%,-3,10%
Cc1ccc(N=Nc2c(C)[nH]n(-c3ccccc3)c2=O)cc1Br,17,0%,2%,8%,5,-3%
CCc1noc(C)c1C(=O)N1CCCSC1=Nc1ccccc1C(C)C,x,x,15µM*,6.6µM*,x,2%
COc1ccc(S(=O)(=O)Cc2ccc(C(=O)N3CCN(c4cc(C)ccc4C)CC3)o2)cc1,-5,-35%,7%,4.7µM*,14*,0%
CCN(C(=O)COC(=O)/C=C/c1cccc([N+](=O)[O-])c1)c1c(N)n(Cc2ccccc2)c(=O)[nH]c1=O,x,x,u,u,x,4%
Oc1cccc(N2Cc3ccccc3C2)c1,31*,2%,6%,22%,11,-3%
CC(C)c1ccc(N(C(=O)CNC(=O)c2ccco2)C(C(=O)NC2CCCC2)c2ccncc2)cc1 (configuration not stated),26,-18%,u,0%,11,5%
COc1ccccc1N1CCN(C(=O)c2ccc(CS(=O)(=O)c3ccccc3OC)o2)CC1,10,-10%,u,9.3µM*,15*,5%
CCOc1ccc(CN(C(=O)c2cc3ccccc3oc2=O)C2CC2)cc1,26,-25%,12µM*,-9%,12,-1%
Cc1cc(N2CCN(C)CC2)ccc1NC(=O)c1ccc(-c2ccc(Cl)cc2)o1,x,x,u,4.1µM*,x,2%
O=C(CNC(=O)N1CC(=O)Nc2ccccc21)Nc1cccc(F)c1,-9,-2%,15%,28%,-2,2%
CCn1c(C)nnc1SCC(=O)Nc1nccs1,-4,3%,44%,0%,-5,1%
O=C(CSc1nc2[nH]ncc2c(=O)n1-c1ccc(Cl)c(Cl)c1)NCc1ccccc1Cl,-18,x,u,u,0,0%
Cn1c(O)c(/C=N/NC(=O)c2cc3ccccc3cc2O)c2ccccc21,80*,-6%,u,u,21,13%
SMILES,Shiga inhibitor,NS1 inh,Pf growth 48h,Pf growth 96h,CHX counter,SARS PLP yeast
O=C(CSc1nnc(C2CC2)n1C1CC1)c1cc(F)ccc1F,x,x,u,-3%,x,1%
CCN(CC)C(=O)COCc1cc(-c2ccc3c(c2)OCO3)on1,42,-2%,33%,-25%,21*,1%
COc1cccc(-c2nnc(-c3ccc(C(F)(F)F)cc3)o2)c1OC,26,-2%,169%,9%,21*,-5%
CCOC(=O)c1sc(NN=C(C(=O)OC)C(=O)OC)c(C(=O)OCC)c1C,32*,-2%,u,u,7,-6%
CN1[C@@H]2CC[C@H]1CC(OC(=O)c1c[nH]c3ccccc13)C2 (some centres not stated),-12,x,x,x,-1,x
COc1ccc(OCCCC(=O)Nc2cc(S(=O)(=O)N3CCCCC3)ccc2C)cc1,x,x,u,u,x,16%
CCCCCCCCCCCC(=O)OCC(O)C1OCC(O)C1O (configuration not stated),x,x,-10%,-6%,x,x
O=Cc1cccc(OCc2cccc3ccccc23)c1,63*,-5%,65%,74%,34*,-1%

# From PubChem
